# Among all 96,000 compounds or so, about 20,000 (21%) were called active.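 Rule for the calls: active = CYP2C19 inhibition above a set limit at 5 µM in the primary screen (cut at about 50% in these data); inactive = the rest.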 Not all results are given here.
# Biological target: Cytochrome P450 2C19 (Homo sapiens) (UniProt P33261)
# Test: blockers of cytochrome P450 2C19 activity – biochemical, luminescence, ADME assay, primary screen (AID 778);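 note: plate controls were negative control wells for no effect and 2.5 mM tranylcypromine positive control for full effect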
# Details: CYP2C19 Supersomes, luciferin-H EGE luminescence, 30 min; at 5 µM; hits give high values
# Cytochrome P450 2C19 (Homo sapiens), sequence (P33261 whole entry, looked up): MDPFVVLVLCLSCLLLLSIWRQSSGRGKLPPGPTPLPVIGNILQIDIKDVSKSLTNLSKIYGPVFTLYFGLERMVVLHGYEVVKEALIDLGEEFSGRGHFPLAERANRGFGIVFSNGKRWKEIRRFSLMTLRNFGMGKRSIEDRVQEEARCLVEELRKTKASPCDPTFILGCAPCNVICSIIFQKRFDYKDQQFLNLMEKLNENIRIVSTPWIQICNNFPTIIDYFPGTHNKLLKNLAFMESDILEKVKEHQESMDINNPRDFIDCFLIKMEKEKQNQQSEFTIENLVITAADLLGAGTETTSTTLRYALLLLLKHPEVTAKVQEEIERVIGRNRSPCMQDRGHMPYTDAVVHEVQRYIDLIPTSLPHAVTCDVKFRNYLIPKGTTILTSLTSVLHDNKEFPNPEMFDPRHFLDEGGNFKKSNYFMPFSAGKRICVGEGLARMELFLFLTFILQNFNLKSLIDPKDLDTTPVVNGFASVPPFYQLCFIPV
row,Structure (SMILES),inhibition
1,CCOCCCNC(=O)C(NC(=O)c1ccc(=O)[nH]c1)c1ccc(C)cc1 (stereo not given),5.2% (inactive)
2,N#Cc1c(C(F)(F)F)cc(-c2ccccc2)nc1SCC(=O)N1CCOCC1,0% (inactive)
3,CC(C)(C)n1nc2c(c1NC(=O)c1ccc(S(=O)(=O)N3CCCC3)cc1)CS(=O)C2 (stereo not given),10.7% (inactive)
4,Cc1ccccc1-n1nnc2c(=O)oc3ccccc3c21,66.5% (active)
5,CC(=O)c1cc(NC(=O)c2ccccc2)c(=O)oc1/C=C/N(C)C,0.3% (inactive)
6,COCCOCCn1cnc2ccccc21,-2.7% (inactive)
7,Cc1cc2[nH]ncc2cc1NC(=S)NC(=O)c1ccccc1,99.2% (active)
8,O=C(c1ccc(F)cc1)c1c[nH]c(C(=O)NCc2cccnc2)c1,65.3% (active)
9,CCn1c(COc2ccccc2)nnc1SCC(=O)Nc1ccc2c(c1)OCCO2,18.3% (inactive)
10,CCOc1ccc(NC(=O)CCS(=O)(=O)c2ccc3c(c2)CCCN3C(=O)CC)cc1,3.3% (inactive)
11,CCOc1ccc(NC(=O)CCC(=O)n2nc(C)cc2C)cc1,-8.5% (inactive)
12,O=C1NC2(CCCCC2)N=C1c1ccccc1,25% (inactive)
13,CN(Cc1nc2ccccc2c(=O)[nH]1)Cc1cc(=O)oc2ccc3ccccc3c12,2.9% (inactive)
14,CCOc1ccc2nc(N3CCCN(C(=O)Nc4ccccc4C)CC3)c(C#N)cc2c1,89.4% (active)
15,O=C(O)/C=C/C(=O)Nc1ccc(F)cc1F,5.3% (inactive)
16,COc1ccc(C2CC(=O)C=C(NCC3CCCO3)C2)cc1 (stereo not given),19.6% (inactive)
17,COc1cccc(NC(=O)C2CCCN2C(=O)OCc2ccccc2)c1 (stereo not given),33.1% (inactive)
18,O=C(COC(=O)c1ccc(S(=O)(=O)N2CCc3ccccc3C2)cc1)NC(=O)NCc1ccco1,8.9% (inactive)
19,Cc1noc(C)c1CSc1nc2cc(S(=O)(=O)N3CCOCC3)ccc2o1,63.9% (active)
20,CCOC(=O)CN1C(=O)C(=O)c2cc(C)ccc21,-2.2% (inactive)
21,CCOC(=O)c1c(NC(=O)CCC(=O)NCc2ccco2)sc2c1CCCC2,10.1% (inactive)
22,CN1CCCc2cc(C#N)c(=O)[nH]c21,10.9% (inactive)
23,CCCc1nc2oc3c(OCC)ncnc3c2c2c1COC(C)(C)C2,-9.9% (inactive)
24,CC(C)Cn1cnc2c1c(=O)n(CC(O)c1ccccc1)c(=O)n2CC(C)C (stereo not given),58.8% (active)

row,Structure (SMILES),inhibition
1,COc1cccc(OCCOc2cccc(/C=N/n3cnnc3)c2)c1,54.7% (active)
2,CCCC(=O)Nc1ccc(C(=O)NCCCn2ccnc2)cc1,52.2% (active)
3,COc1ccc(N(CCC#N)S(=O)(=O)c2ccc(Cl)cc2)cc1,49.6% (inactive)
4,CCn1c(COc2cccc(OC)c2)nnc1SCC(=O)N1CCOCC1,9.6% (inactive)
5,CCn1c(=O)cc(OCC(=O)NCCCN2CCN(c3cccc(Cl)c3)CC2)c2ccccc21,26.7% (inactive)
6,CCN(CC)C(=O)CC1(c2ccccc2OC)CCOC(C(C)C)C1 (stereo not given),73.3% (active)
7,CCSC1=C(C#N)C(=O)n2c1cc1c2CCCC1,10.1% (inactive)
8,COc1ccc(OC)c2c1sc(=NC(=O)CN1C(=O)CCC1=O)n2C,11.6% (inactive)
9,O=C(NCCc1ccccc1)c1ccc(NC2=NC3CS(=O)(=O)CC3S2)cc1 (stereo not given),5% (inactive)
10,Cn1c2c(c(=O)n(C)c1=O)C(c1ccc(O)cc1)Nc1ccccc1O2 (stereo not given),2% (inactive)
11,N#CC1=C(N)Oc2c(sc3ccccc23)C1c1ccco1 (stereo not given),22.6% (inactive)
12,CCOC(=O)CSc1nc2c(c(=O)n(C)c(=O)n2C)n1Cc1ccccc1F,63.1% (active)
13,Cc1nn2c3ccccc3nc2n(C)c1=O,-6.3% (inactive)
14,COC(=O)C(C)N(C#N)c1nc(C)nc(C)n1 (stereo not given),15.2% (inactive)
15,CN1/C(=C\C=C2\N=C(c3ccc(F)cc3)OC2=O)C(C)(C)c2ccccc21,45.9% (inactive)
16,O=C(CCCN1C(=O)CSc2ncccc21)N1CCN(c2cccc(C(F)(F)F)c2)CC1,34% (inactive)
17,Cc1cc(Cl)c(S(=O)(=O)NCc2cccnc2)cc1OCC(N)=O,-7.3% (inactive)
18,CC1=C(C(=O)Nc2ccccc2)C(c2ccco2)C(C#N)=C(SCC(N)=O)N1 (stereo not given),2.2% (inactive)
19,COCCn1c(C)cc(C(=O)CSc2ncnc3sc4c(c23)CCC4)c1C,57.5% (active)
20,CC(=O)OC(C(=O)NCCc1ccccc1)c1cccnc1 (stereo not given),0% (inactive)
21,Cc1ccc(S(=O)(=O)N/N=C\c2cc3c(cc2[N+](=O)[O-])OCO3)cc1,-11% (inactive)
22,Cc1nc2ccccc2c(=O)n1CCCn1ccnc1,50.8% (active)
23,COc1ccccc1NC(=O)C1=C(C)Nc2nnnn2C1c1cccc(Br)c1 (stereo not given),37.1% (inactive)
24,CC(C)(C)NC(=O)C(c1ccncc1)N(C(=O)CNC(=O)c1ccco1)c1ccc2c(c1)OCO2 (stereo not given),25.7% (inactive)

row,Structure (SMILES),inhibition
1,COc1ccc(-n2nnnc2SCc2nc(N)nc(N3CCOCC3)n2)cc1,22.5% (inactive)
2,O=C(CSc1nc2c(cnn2-c2ccc(F)cc2)c(=O)[nH]1)N1CCCCCC1,2.3% (inactive)
3,Cc1ccccc1C(=O)Nc1cccc(-c2nnc(SCC(=O)O)n2C)c1,-18.4% (inactive)
4,Cc1oc(-c2ccccc2Cl)[n+]([O-])c1C,8.4% (inactive)
5,Cc1ccc2[nH]c3c(=O)n(Cc4ccccn4)cnc3c2c1,-0.8% (inactive)
6,C=CCOc1ccc(C2/C(=C(\O)c3c(C)[nH]c(C(=O)OC)c3C)C(=O)C(=O)N2CCN(C)C)cc1 (stereo not given),2.1% (inactive)
7,Cc1cccn2c(=O)c3cc(C(=O)N4COCC4(C)C)n(C)c3nc12,0.5% (inactive)
8,O=C(c1cc2c(s1)CCC2)N1CCN(c2ccccc2)CC1,48.8% (inactive)
9,C=CCn1c(C)cc(C(=O)CN2C(=O)c3ccccc3C2=O)c1C,2.9% (inactive)
10,O=C1CSC(=O)N1CCOCCN1C(=O)CSC1=O,15.9% (inactive)
11,CCCNC(=O)CN(Cc1ccccc1F)S(=O)(=O)c1ccc(C)cc1,64.4% (active)
12,COc1ccc(CCn2c(=N)c(C(=O)NCc3ccco3)cc3c(=O)n4cccc(C)c4nc32)cc1,25.7% (inactive)
13,COc1ccc(-c2cc(C)nc3nc(N)nn23)cc1,-16.3% (inactive)
14,O=C(Cc1ccccc1)n1nc(-c2ccccc2)nc1NCc1ccco1,15.9% (inactive)
15,O=C(O)C1CCN(S(=O)(=O)N2CCOCC2)CC1,-3% (inactive)
16,C/C(=N\O)C1(C)N(O)C(C)(C)C(c2ccc(Br)cc2)=[N+]1[O-] (stereo not given),-15.7% (inactive)
17,COC(=O)c1ccc(N(CC(=O)NC2CCCC2)C(=O)CNC(=O)c2ccco2)cc1,-6.6% (inactive)
18,CCCOc1ccc(C2NC(=O)NC(c3ccccc3)=C2C(C)=O)cc1OCC (stereo not given),11% (inactive)
19,CC(C)C(c1nnnn1C1CCCC1)N1CCN(c2ccccc2F)CC1 (stereo not given),8% (inactive)
20,O=C(/C=C/c1cc2c(cc1Br)OCO2)NCc1ccc(Cl)cc1,-11.1% (inactive)
21,CCCCn1c(SCC(=O)NCCc2ccc(OC)c(OC)c2)nc2c1c(=O)n(C)c(=O)n2C,-14.1% (inactive)
22,COc1ccc(CNC(=O)c2c(C)cc(=O)oc2C)cc1OC,5.4% (inactive)
23,Cc1ccc(SCCN2C(=O)NC(C)(C)C2=O)cc1,97.8% (active)
24,O=C(NC1CCCCC1)N1CCc2[nH]c3ccccc3c2C1,44.1% (inactive)

row,Structure (SMILES),inhibition
1,COC(=O)C1CCN(CC(N)=O)CC1,-8.8% (inactive)
2,O=C(c1ccccn1)c1ncc(C(F)(F)F)cc1Cl,44.3% (inactive)
3,O=C(Nc1ccccc1Cl)N1CCN(c2ccc3nncn3n2)CC1,24.1% (inactive)
4,Cc1cc2nnc(SCC(=O)N3CCN(c4ccccc4)CC3)n2c(N)n1,-9.1% (inactive)
5,COc1ccc(Nc2nc(Cl)nc(NCc3ccco3)n2)cc1,4% (inactive)
6,CCOc1ccccc1NC(=O)c1cc(S(=O)(=O)N2CCC3(CC2)OCCO3)ccc1F,9.8% (inactive)
7,CCCCNC(=O)CSc1nccn1Cc1ccccc1,53.8% (active)
8,O=C(Nc1cccc(-c2nnc(-c3ccccc3)o2)c1)C1CCCO1 (stereo not given),71.9% (active)
9,Cc1nnc(SCc2nc3ccccc3nc2C)s1,52.6% (active)
10,COc1ccc(C(C(O)C(=O)c2c[nH]c3ccccc23)N2CCN(c3ccccc3)CC2)cc1 (stereo not given),28.5% (inactive)
11,CCC(=O)c1ccc(OCC(O)CN2CCN(c3cccc(C(F)(F)F)c3)CC2)cc1 (stereo not given),25.5% (inactive)
12,CCCCSc1nc2c(c(=O)n1CC)SC(C)C2 (stereo not given),42% (inactive)
13,CC1=NN(C(=O)Cc2ccc(C)cc2)C(O)(c2cccnc2)C1 (stereo not given),62.6% (active)
14,Cc1ccc(S(=O)(=O)Nc2nc(C)cc(-n3nc(C)cc3C)n2)cc1,22% (inactive)
15,CC1CN(c2cc(=O)n(Cc3ccc(F)cc3)c(=O)[nH]2)CC(C)O1 (stereo not given),-11% (inactive)
16,COc1ccc(-n2c(SC)nc(O)cc2=O)cc1,5.6% (inactive)
17,Cc1cc(C)c(NC(=O)CS(=O)CC(=O)Nc2cccnc2)c(C)c1 (stereo not given),13.1% (inactive)
18,Cc1c(C(=O)N2CCOCC2)[nH]c2ccc(OCc3ccccc3)cc12,43.3% (inactive)
19,CCOCCCNS(=O)(=O)Cc1ccccc1,42.5% (inactive)
20,O=C(Nc1cccc2ncccc12)c1ccc(-c2ccc(Cl)cc2Cl)o1,-13.7% (inactive)
21,CCOC(=O)[C@H]1CCC[C@@H](NS(=O)(=O)c2ccc(NC(C)=O)cc2)C1,57.9% (active)
22,Cc1no[n+]([O-])c1COc1ccccc1/C=C1\NC(=S)NC1=O,20.6% (inactive)
23,COC(=O)c1ccc(CSc2ccc3nnc(-c4ccccc4)n3n2)o1,63.7% (active)

# From PubChem BioAssay AID778 (Sanford-Burnham Center for Chemical Genomics, 2007)
